In all, about 33,000 sequences were measured (“e-score”: median about -0.053, highest 2% from about 0.38 on). Shown is part of a subset that was picked to be rich in the highest values.

From publication PMC10668032, “Altered binding affinity of SIX1-Q177R correlates with enhanced WNT5A and WNT pathway effector expression in Wilms tumor” come the findings set out here.

The target of the experiment is T1, SIX1 homeodomain (reference allele) (human, UniProt Q15475 108-198).
T1 sequence: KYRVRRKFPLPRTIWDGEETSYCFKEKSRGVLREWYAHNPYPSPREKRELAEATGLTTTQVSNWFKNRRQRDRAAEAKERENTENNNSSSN
The experiment can be described thus: universal protein binding microarray; Universal all-10-mer PBM (8x60K, AMADID 030236), 300 nM GST-tagged protein, Alexa Fluor 488 anti-GST; buffer, salt, pH and temperature not stated (as in Berger); high values mean tight binding. The following applies: protein: ivt; tags: N-terminal GST; dsDNA, one strand shown. Put shortly: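 Binding of GST-tagged homeodomains is given as 8-mer E-scores from the Universal PBM Analysis Suite. The proteins were produced by in vitro transcription/translation, quantified by anti-GST western blot against a recombinant GST standard curve, and applied in duplicate at 300 nM final concentration to universal 'all 10-mer' protein binding microarrays (8×60K format).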
With AACACCCT, the binding signal stood at 0.21 ± 0.0269 E-score. Under ACATAGTA stands 0.205 ± 0.029 E-score. Under GGGGCGGA stands 0.159 ± 0.113 E-score; under CCTATCCG, 0.316 ± 0.0172 E-score; under GAATACCC, 0.368 ± 0.0333 E-score. Regarding ATATCCGA, the binding signal worked out at 0.429 ± 0.0108 E-score. Take ACCGATAC: the binding signal was found to be 0.453 ± 0.017 E-score. As to CGATCATA, the binding signal stood at 0.276 ± 0.0116 E-score. Consider AATGAGCC, for which the binding signal came out at 0.158 ± 0.0559 E-score. The value for CTCGGATA was 0.375 ± 0.00642 E-score; that for ACTACTCG was 0.163 ± 0.00508 E-score.

For ACCCATCT, the binding signal turned out to be 0.204 ± 0.0603 E-score. The value for CTATCCAG was 0.199 ± 0.0567 E-score; that for CCAGTATC was 0.407 ± 0.0315 E-score; that for AAGGATCC was 0.35 ± 0.0205 E-score. With ATCGTACC, the binding signal was 0.217 ± 0.0516 E-score.

On to ATCCGGGC, for which the binding signal was 0.3565 ± 0.000735 E-score.

For CCAATACC, the binding signal is 0.324 ± 0.0157 E-score. Under GAATCCCA stands 0.165 ± 0.0648 E-score; under CAGGATCC, 0.354 ± 0.0257 E-score; under AGTGATCC, 0.4519 ± 0.00218 E-score. Consider CTCAGATC, for which the binding signal was determined as 0.27 ± 0.00864 E-score. Under ATATAACG stands 0.2329 ± 0.00214 E-score. The value for CATAACAC was 0.161 ± 0.0101 E-score. Under CATACACC stands 0.256 ± 0.0714 E-score; under TATCATCA, 0.412 ± 0.0218 E-score; under CGATGATC, 0.379 ± 0.019 E-score.

On to ATTCGATA, for which the binding signal turned out to be 0.302 ± 0.0451 E-score.

Regarding CTATCCAC, the binding signal stood at 0.219 ± 0.0193 E-score. The value for TATATTCA was 0.166 ± 0.0205 E-score; that for CCATATTA was 0.265 ± 0.0697 E-score. Under CAAATATC stands 0.21 ± 0.0519 E-score.

As for ATCCGAAA, the binding signal was 0.246 ± 0.022 E-score. The value for ATACCTCG was 0.342 ± 0.0353 E-score; that for TAGATGGA was 0.289 ± 0.00593 E-score. The value for CTAAGATA was 0.241 ± 0.105 E-score; that for GCCGATCA was 0.229 ± 0.0129 E-score; that for GATCGGAA was 0.167 ± 0.0621 E-score. The value for CTAGTATC was 0.388 ± 0.0365 E-score; that for AACTGATC was 0.286 ± 0.0372 E-score. For the sequence ATGCATGA, the binding signal stood at 0.162 ± 0.0129 E-score. Under ACCGCGAT stands 0.323 ± 0.00333 E-score; under CAACTATC, 0.168 ± 0.0786 E-score. The value for GATAGCAC was 0.236 ± 0.0609 E-score. Under AGATCTGC stands 0.204 ± 0.0418 E-score. As to CAACACCG, the binding signal stood at 0.268 ± 0.021 E-score. The value for GTGAGATA was 0.388 ± 0.0283 E-score; that for ATACCGGG was 0.399 ± 0.016 E-score; that for ACATATCG was 0.389 ± 0.0479 E-score. Under CAGATTGA stands 0.219 ± 0.0123 E-score; under GGATTCGA, 0.212 ± 0.0426 E-score; under CGGTATAC, 0.393 ± 0.00578 E-score.

For the sequence TATCTCCA, the binding signal is 0.282 ± 0.0362 E-score.

Turning to AATATGCG, the binding signal worked out at 0.171 ± 0.0476 E-score. Take ATATGTGC: the binding signal amounted to 0.241 ± 0.0491 E-score.

On to GATAAAAC, for which the binding signal was 0.164 ± 0.00658 E-score. Under ACTAATCT stands 0.192 ± 0.0141 E-score; under ATAGACAC, 0.285 ± 0.0262 E-score. Under CTCAGGTA stands 0.16 ± 0.0411 E-score. Consider AGGATAAT, for which the binding signal is 0.295 ± 0.036 E-score. The value for AATATCGA was 0.241 ± 0.0403 E-score; that for GACCATGA was 0.216 ± 0.0376 E-score; that for GGAGCATA was 0.213 ± 0.018 E-score.

As to CTACGATA, the binding signal came out at 0.321 ± 0.0303 E-score. With ACATGATC, the binding signal was determined as 0.279 ± 0.0144 E-score. Under TACCTCTA stands 0.204 ± 0.0372 E-score. The value for AAAGGATC was 0.279 ± 0.0681 E-score; that for ATATGGCG was 0.223 ± 0.0647 E-score; that for AGAGTATA was 0.262 ± 0.0847 E-score. The value for CAGGATCA was 0.386 ± 0.00253 E-score; that for TATCCATA was 0.39076 ± 0.000148 E-score; that for CAAGGGGA was 0.165 ± 0.0484 E-score. For CGGGATAC, the binding signal stood at 0.408 ± 0.0263 E-score. Under ACCCGGAT stands 0.411 ± 0.0469 E-score. With ATCAAATA, the binding signal came out at 0.239 ± 0.0859 E-score. Under AGATCGGA stands 0.255 ± 0.00445 E-score; under ATATCGTA, 0.402 ± 0.0509 E-score; under CTATCATA, 0.341 ± 0.0419 E-score. Turning to GATCCTAC, the binding signal was 0.32 ± 0.0262 E-score. The value for CGGTATCA was 0.4855 ± 0.000332 E-score; that for GATCGTAA was 0.216 ± 0.0203 E-score; that for GTACGATA was 0.338 ± 0.0355 E-score. The value for AGATCCGC was 0.333 ± 0.0252 E-score; that for ATATGAGC was 0.208 ± 0.0956 E-score; that for TCAGATCA was 0.243 ± 0.0928 E-score. The value for CCCCGATC was 0.346 ± 0.0685 E-score; that for GAGGTATC was 0.4767 ± 0.00464 E-score.

Regarding AGTGTCAA, the binding signal was found to be 0.168 ± 0.0652 E-score. In the case of ATCGCAAC, the binding signal was 0.198 ± 0.0486 E-score. Regarding CTATCCGC, the binding signal is 0.3601 ± 0.000778 E-score. In the case of GATACTAA, the binding signal came out at 0.362 ± 0.0288 E-score. Under CGCTGATC stands 0.279 ± 0.0361 E-score. The value for ATCCCGCC was 0.27 ± 0.00284 E-score; that for AGGATACC was 0.457 ± 0.00534 E-score; that for ATAGCACA was 0.169 ± 0.00707 E-score.

Regarding CAGATCCG, the binding signal came to 0.322 ± 0.0638 E-score. Under GCGTTAGA stands 0.197 ± 0.00519 E-score. The value for AGCGGATA was 0.364 ± 0.0328 E-score; that for GATCGTTA was 0.198 ± 0.00351 E-score. The value for CACACCAC was 0.206 ± 0.0597 E-score; that for CGATCGTA was 0.212 ± 0.0626 E-score. In the case of AGGTATTA, the binding signal worked out at 0.385 ± 0.0849 E-score. In the case of CGCATATC, the binding signal worked out at 0.414 ± 0.0167 E-score.

Regarding GATATGTA, the binding signal is 0.383 ± 0.0265 E-score. With CGAGATCG, the binding signal was found to be 0.207 ± 0.0304 E-score. Under CCTGATCG stands 0.197 ± 0.0659 E-score; under ATACTGCG, 0.185 ± 0.0499 E-score; under CTATAATA, 0.259 ± 0.0899 E-score. As to ATATGACG, the binding signal stood at 0.227 ± 0.0466 E-score. Under ACTATCAG stands 0.217 ± 0.0215 E-score; under AATACTTC, 0.2 ± 0.116 E-score.
